# Measured values as given in PMC7862700, “An all-to-all approach to the identification of sequence-specific readers for epigenetic DNA modifications on cytosine”.
# Legend:
# Assay in all cases: DAPPL (digital affinity profiling via proximity ligation, sequencing); 10 mM Tris-HCl pH 7.5, 50 mM NaCl, 1 mM DTT, 4% glycerol, room temperature, 30 min; GST-TFs on glutathione beads, 16-mer random dsDNA library, 0.1% formaldehyde crosslink after washing; high values mean tight binding
# FLI1 = target: T1, FLI1 (Homo sapiens, UniProt Q01543 1-452); conditions: protein: recombinant; tags: N-terminal GST; dsDNA, one strand shown
# T1 sequence: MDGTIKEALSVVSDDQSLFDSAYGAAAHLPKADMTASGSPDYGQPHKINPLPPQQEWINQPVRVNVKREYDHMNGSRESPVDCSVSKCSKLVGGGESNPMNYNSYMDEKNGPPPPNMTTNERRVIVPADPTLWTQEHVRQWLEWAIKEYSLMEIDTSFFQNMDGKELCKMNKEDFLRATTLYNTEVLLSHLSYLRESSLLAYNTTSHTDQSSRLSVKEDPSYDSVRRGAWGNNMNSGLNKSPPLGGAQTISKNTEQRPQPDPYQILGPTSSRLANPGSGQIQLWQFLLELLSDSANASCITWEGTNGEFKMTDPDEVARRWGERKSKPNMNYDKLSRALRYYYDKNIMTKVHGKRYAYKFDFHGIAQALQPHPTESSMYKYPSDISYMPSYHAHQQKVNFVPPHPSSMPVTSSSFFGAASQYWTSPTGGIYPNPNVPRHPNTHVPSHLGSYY
# Summary of the method: (§1)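 In yeast, human transcription factors were expressed with a GST fusion, then pulled down on glutathione beads and given DNA barcodes. Pooled with a tag-only sample, they were exposed to 200 nmole of a 16-mer random double-stranded DNA library (Tris/NaCl/DTT/glycerol buffer, room temperature, 30 min), washed, crosslinked with 0.1% formaldehyde, proximity-ligated using BsaI/T4 ligase for 1 h at 37 °C, PCR-amplified and read on an Illumina NextSeq500. Each hexamer's frequency of reads for a factor, divided by the matching frequency for the tag-only sample, gives the binding signal.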
# ELK1 = target: T2, ELK1 (Homo sapiens, UniProt P19419 1-428); conditions: protein: recombinant; tags: N-terminal GST; dsDNA, one strand shown
# T2 sequence: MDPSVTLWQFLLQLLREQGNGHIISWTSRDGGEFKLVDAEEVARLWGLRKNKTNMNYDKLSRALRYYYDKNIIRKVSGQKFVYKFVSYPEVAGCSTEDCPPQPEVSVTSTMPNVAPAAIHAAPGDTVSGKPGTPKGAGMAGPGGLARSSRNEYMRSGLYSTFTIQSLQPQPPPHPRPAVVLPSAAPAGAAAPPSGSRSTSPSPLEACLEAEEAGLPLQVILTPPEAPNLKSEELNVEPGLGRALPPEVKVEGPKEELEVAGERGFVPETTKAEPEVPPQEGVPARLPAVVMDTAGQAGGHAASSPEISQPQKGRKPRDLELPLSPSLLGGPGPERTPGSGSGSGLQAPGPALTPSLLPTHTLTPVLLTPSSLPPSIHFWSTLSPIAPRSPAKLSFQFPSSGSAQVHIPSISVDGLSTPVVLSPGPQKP
# Summary of the method: as §1
# GABPA = target: T3, GABPA (Homo sapiens, UniProt Q06546 1-454); conditions: protein: recombinant; tags: N-terminal GST; dsDNA, one strand shown
# T3 sequence: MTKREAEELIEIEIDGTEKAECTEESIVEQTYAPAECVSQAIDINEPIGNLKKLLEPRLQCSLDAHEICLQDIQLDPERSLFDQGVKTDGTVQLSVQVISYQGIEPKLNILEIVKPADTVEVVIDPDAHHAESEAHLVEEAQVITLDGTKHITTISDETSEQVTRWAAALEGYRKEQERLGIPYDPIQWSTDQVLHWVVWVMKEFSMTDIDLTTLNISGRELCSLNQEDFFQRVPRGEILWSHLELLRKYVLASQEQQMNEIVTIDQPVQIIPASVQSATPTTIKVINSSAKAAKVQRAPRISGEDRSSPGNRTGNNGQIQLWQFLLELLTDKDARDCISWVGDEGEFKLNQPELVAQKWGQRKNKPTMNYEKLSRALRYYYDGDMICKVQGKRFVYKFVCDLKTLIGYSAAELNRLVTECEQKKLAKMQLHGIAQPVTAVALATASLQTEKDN
# Summary of the method: as §1
# ERG = target: T4, ERG (Homo sapiens, UniProt P11308 1-479); conditions: protein: recombinant; tags: N-terminal GST; dsDNA, one strand shown
# T4 sequence: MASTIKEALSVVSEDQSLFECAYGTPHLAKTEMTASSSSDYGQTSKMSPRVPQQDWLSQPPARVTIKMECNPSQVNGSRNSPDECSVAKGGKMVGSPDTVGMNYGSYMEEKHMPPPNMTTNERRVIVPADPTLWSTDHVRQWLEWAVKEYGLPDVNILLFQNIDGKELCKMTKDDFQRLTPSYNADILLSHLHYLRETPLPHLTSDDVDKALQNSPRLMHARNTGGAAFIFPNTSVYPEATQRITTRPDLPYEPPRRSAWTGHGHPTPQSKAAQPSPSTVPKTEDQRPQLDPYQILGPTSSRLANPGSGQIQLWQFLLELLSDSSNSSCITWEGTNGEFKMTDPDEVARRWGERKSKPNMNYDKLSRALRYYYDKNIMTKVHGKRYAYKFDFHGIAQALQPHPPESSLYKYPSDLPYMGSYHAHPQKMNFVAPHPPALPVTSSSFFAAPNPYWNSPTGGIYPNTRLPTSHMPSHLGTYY
# Summary of the method: as §1
# ELF1 = ELF1 (Homo sapiens, UniProt P32519 1-619); conditions: protein: recombinant; tags: N-terminal GST; dsDNA, one strand shown
# Summary of the method: as §1
# EHF = target: T5, EHF (Homo sapiens, UniProt Q9NZC4 1-300); conditions: protein: recombinant; tags: N-terminal GST; dsDNA, one strand shown
# T5 sequence: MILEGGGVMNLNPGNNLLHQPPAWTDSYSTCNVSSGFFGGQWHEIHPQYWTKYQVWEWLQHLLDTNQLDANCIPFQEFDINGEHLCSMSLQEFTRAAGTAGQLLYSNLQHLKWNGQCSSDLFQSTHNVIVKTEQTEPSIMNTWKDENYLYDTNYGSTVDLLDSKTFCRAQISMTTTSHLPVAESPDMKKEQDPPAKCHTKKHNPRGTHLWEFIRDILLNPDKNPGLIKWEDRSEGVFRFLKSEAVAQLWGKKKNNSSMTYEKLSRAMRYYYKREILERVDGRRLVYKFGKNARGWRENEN
# Summary of the method: as §1
# SPI1 = SPI1 (Homo sapiens, UniProt P17947 1-270); conditions: protein: recombinant; tags: N-terminal GST; dsDNA, one strand shown
# Summary of the method: as §1
# SPIB = SPIB (Homo sapiens, UniProt Q01892 1-262); conditions: protein: recombinant; tags: N-terminal GST; dsDNA, one strand shown
# Summary of the method: as §1
# ELK3 = target: T6, ELK3 (Homo sapiens, UniProt P41970 1-407); conditions: protein: recombinant; tags: N-terminal GST; dsDNA, one strand shown
# T6 sequence: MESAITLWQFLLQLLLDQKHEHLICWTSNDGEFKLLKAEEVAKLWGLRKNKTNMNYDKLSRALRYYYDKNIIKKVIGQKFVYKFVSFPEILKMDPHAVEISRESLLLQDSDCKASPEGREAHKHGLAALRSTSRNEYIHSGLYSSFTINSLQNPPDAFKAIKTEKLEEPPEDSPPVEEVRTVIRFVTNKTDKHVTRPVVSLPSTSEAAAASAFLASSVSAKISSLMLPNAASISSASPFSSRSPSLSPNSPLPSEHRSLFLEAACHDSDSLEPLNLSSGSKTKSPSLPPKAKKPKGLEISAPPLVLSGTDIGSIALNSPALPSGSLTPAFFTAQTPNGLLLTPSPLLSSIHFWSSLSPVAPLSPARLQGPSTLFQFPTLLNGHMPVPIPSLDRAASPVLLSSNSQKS
# Summary of the method: as §1
# FEV = target: T7, FEV (Homo sapiens, UniProt Q99581 1-238); conditions: protein: recombinant; tags: N-terminal GST; dsDNA, one strand shown
# T7 sequence: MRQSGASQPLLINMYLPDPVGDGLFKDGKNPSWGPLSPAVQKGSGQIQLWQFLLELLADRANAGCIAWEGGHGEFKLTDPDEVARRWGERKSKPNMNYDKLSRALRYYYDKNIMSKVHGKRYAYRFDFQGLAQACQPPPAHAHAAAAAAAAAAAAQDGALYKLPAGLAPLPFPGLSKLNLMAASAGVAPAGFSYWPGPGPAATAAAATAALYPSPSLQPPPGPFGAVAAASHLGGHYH
# Summary of the method: as §1
# ETV5 = ETV5 (Homo sapiens, UniProt P41161 1-510); conditions: protein: recombinant; tags: N-terminal GST; dsDNA, one strand shown
# Summary of the method: as §1
# HSF1 = HSF1 (Homo sapiens, UniProt Q00613 1-529); conditions: protein: recombinant; tags: N-terminal GST; chain copies: 3; dsDNA, one strand shown
# Summary of the method: as §1
# SPIC = target: T8, SPIC (Homo sapiens, UniProt Q8N5J4 1-248); conditions: protein: recombinant; tags: N-terminal GST; dsDNA, one strand shown
# T8 sequence: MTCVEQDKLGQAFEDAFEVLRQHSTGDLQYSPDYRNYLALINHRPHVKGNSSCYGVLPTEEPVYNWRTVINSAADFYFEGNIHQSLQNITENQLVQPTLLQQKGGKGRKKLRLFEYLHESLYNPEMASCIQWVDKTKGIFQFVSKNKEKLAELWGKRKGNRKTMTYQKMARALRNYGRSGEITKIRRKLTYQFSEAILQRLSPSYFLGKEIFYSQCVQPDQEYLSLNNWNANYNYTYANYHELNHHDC
# Summary of the method: as §1
# ELF4 = ELF4 (Homo sapiens, UniProt Q99607 1-663); conditions: protein: recombinant; tags: N-terminal GST; dsDNA, one strand shown
# Summary of the method: as §1
# ELK4 = target: T9, ELK4 (Homo sapiens, UniProt P28324-2 1-405); conditions: protein: recombinant; tags: N-terminal GST; dsDNA, one strand shown
# T9 sequence: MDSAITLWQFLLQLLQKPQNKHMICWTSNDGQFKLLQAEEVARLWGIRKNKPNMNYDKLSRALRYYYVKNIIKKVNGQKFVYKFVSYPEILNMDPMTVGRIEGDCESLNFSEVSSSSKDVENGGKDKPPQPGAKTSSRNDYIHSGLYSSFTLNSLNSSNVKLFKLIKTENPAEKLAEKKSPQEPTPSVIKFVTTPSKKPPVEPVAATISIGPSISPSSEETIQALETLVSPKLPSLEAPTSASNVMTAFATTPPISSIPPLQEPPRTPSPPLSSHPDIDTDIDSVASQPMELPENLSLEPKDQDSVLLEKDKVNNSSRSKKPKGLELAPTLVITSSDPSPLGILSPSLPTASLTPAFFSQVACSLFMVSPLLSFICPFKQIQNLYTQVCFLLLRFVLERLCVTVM
# Summary of the method: as §1
# ETV2 = target: T10, ETV2 (Homo sapiens, UniProt O00321 1-342); conditions: protein: recombinant; tags: N-terminal GST; dsDNA, one strand shown
# T10 sequence: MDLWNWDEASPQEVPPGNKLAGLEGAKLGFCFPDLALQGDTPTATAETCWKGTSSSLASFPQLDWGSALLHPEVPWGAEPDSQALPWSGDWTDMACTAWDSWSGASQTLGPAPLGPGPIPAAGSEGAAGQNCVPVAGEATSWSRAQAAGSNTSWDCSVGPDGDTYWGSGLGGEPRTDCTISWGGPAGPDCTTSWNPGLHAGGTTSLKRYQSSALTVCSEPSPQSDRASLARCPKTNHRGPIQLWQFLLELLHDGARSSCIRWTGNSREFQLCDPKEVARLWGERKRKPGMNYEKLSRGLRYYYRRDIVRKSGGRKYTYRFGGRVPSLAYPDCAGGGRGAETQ
# Summary of the method: as §1
# ELF3 = target: T11, ELF3 (Homo sapiens, UniProt P78545 1-371); conditions: protein: recombinant; tags: N-terminal GST; dsDNA, one strand shown
# T11 sequence: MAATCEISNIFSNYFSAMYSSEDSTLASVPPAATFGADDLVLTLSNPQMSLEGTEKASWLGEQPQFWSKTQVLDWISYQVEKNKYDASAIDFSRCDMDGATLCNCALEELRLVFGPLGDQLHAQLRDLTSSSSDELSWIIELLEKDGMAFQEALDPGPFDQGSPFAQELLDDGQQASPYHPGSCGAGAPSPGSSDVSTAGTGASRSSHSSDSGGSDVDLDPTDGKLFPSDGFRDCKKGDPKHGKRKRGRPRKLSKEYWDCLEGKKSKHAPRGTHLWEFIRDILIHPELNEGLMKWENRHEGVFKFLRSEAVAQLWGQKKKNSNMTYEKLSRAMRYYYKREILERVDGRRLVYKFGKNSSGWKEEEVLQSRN
# Summary of the method: as §1
# ETV1 = ETV1 (Homo sapiens, UniProt P50549 1-477); conditions: protein: recombinant; tags: N-terminal GST; dsDNA, one strand shown
# Summary of the method: as §1
# Sequence of ELF4 (Q99607 whole entry): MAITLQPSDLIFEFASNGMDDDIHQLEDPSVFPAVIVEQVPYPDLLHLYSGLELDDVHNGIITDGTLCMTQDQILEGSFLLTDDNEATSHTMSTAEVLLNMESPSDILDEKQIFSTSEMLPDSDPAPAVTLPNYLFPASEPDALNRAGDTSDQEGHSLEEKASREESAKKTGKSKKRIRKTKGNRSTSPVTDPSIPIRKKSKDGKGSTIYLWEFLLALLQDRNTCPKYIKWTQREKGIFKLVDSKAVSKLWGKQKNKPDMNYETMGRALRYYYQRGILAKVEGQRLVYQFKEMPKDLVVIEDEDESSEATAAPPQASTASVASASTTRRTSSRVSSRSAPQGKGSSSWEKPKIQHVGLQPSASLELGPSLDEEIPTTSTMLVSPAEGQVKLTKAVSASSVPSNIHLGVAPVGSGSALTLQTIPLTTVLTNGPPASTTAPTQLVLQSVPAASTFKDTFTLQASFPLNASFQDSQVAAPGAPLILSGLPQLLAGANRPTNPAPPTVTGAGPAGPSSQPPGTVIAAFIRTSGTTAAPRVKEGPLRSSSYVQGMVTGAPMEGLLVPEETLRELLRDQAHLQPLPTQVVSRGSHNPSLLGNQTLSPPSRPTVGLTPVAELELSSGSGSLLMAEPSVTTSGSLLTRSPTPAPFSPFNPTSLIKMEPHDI
# Sequence of ETV1 (P50549 whole entry): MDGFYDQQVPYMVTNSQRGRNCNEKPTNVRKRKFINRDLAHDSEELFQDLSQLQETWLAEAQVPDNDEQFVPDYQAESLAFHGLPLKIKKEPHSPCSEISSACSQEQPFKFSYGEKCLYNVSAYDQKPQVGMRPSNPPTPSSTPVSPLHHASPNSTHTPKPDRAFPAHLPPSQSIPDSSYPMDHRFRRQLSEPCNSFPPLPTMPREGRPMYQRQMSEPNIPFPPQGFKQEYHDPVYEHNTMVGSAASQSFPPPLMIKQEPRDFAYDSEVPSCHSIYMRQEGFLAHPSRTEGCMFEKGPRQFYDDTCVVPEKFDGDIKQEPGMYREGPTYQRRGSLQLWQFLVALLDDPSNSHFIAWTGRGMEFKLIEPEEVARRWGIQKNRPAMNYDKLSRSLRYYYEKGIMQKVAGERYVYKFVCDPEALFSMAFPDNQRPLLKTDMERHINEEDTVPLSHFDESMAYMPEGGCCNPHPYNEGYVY
# Sequence of ELF1 (P32519 whole entry): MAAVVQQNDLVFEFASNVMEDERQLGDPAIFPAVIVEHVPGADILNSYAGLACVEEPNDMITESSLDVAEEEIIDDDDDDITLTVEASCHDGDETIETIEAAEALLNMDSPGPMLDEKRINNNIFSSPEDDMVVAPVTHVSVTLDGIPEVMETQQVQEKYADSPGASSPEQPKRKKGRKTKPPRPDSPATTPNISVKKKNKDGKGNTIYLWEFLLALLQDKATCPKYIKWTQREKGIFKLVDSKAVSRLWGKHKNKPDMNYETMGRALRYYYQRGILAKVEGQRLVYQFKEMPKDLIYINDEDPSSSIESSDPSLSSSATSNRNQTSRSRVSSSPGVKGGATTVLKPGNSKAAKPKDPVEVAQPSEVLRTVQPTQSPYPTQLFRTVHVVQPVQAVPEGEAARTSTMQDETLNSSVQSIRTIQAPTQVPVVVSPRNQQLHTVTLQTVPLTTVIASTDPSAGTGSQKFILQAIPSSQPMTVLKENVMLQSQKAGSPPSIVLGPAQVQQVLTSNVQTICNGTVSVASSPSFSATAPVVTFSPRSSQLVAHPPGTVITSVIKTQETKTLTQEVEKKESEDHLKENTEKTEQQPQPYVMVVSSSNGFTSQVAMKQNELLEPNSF
# Sequence of HSF1 (Q00613 whole entry): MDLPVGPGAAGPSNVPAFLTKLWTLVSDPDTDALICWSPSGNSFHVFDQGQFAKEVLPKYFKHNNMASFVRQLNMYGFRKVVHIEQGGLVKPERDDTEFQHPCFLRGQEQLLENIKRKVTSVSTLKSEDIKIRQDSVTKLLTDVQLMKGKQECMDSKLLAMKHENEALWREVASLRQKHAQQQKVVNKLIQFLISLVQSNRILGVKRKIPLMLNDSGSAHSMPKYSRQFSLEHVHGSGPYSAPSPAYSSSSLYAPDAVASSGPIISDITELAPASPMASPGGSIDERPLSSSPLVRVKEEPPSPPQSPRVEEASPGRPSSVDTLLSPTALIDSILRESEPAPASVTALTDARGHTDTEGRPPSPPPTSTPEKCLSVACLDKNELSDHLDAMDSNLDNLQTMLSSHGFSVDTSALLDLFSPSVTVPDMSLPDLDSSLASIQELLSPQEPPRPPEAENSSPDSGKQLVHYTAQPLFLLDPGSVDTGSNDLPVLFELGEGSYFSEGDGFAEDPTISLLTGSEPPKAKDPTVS
# Sequence of SPIB (Q01892 whole entry): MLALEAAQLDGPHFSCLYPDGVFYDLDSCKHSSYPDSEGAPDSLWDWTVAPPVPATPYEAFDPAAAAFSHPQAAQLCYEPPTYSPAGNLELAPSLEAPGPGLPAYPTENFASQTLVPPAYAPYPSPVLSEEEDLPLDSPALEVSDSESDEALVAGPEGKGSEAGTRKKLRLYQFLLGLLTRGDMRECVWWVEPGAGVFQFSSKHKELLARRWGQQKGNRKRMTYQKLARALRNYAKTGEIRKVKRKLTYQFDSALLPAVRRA
# Sequence of ETV5 (P41161 whole entry): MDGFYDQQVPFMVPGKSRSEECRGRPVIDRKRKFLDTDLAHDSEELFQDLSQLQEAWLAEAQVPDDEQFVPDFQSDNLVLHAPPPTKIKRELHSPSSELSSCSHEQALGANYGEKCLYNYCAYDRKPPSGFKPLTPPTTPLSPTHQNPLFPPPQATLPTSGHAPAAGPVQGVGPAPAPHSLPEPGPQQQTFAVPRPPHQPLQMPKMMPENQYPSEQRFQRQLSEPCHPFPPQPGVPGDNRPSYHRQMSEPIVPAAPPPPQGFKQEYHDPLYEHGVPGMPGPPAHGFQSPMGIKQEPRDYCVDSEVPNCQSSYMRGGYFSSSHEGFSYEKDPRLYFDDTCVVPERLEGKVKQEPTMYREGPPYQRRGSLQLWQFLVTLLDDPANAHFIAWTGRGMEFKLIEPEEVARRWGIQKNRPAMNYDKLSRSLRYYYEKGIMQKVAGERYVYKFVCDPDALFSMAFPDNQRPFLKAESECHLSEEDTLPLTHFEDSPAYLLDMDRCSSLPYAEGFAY
sequence,measurement,setting,value
CACGCG,binding signal,FLI1,"1.32 fold enrichment (6-mer frequency, TF over GST control)"
same,binding signal,ELK1,"1.15 fold enrichment (6-mer frequency, TF over GST control)"
same,binding signal,GABPA,"1.23 fold enrichment (6-mer frequency, TF over GST control)"
same,binding signal,ERG,"1.18 fold enrichment (6-mer frequency, TF over GST control)"
same,binding signal,ELF1,"1.23 fold enrichment (6-mer frequency, TF over GST control)"
same,binding signal,EHF,"1.2 fold enrichment (6-mer frequency, TF over GST control)"
same,binding signal,SPI1,"1.08 fold enrichment (6-mer frequency, TF over GST control)"
same,binding signal,SPIB,"1.2 fold enrichment (6-mer frequency, TF over GST control)"
same,binding signal,ELK3,"1.14 fold enrichment (6-mer frequency, TF over GST control)"
same,binding signal,FEV,"1.16 fold enrichment (6-mer frequency, TF over GST control)"
same,binding signal,ETV5,"1.04 fold enrichment (6-mer frequency, TF over GST control)"
same,binding signal,HSF1,"1.1 fold enrichment (6-mer frequency, TF over GST control)"
same,binding signal,SPIC,"1.29 fold enrichment (6-mer frequency, TF over GST control)"
same,binding signal,ELF4,"1.2 fold enrichment (6-mer frequency, TF over GST control)"
same,binding signal,ELK4,"1.24 fold enrichment (6-mer frequency, TF over GST control)"
same,binding signal,ETV2,"1.18 fold enrichment (6-mer frequency, TF over GST control)"
same,binding signal,ELF3,"1.08 fold enrichment (6-mer frequency, TF over GST control)"
same,binding signal,ETV1,"1.09 fold enrichment (6-mer frequency, TF over GST control)"
